The supplement of paper PMC10849652
The full data set covers some 7,900 targets. This sample favours those with a hit. About 0.6% of all pairs of compound and target were hits.

These targets were tested with Cc1nc(Nc2ncc(C(=O)Nc3c(C)cccc3Cl)s2)cc(N2CCN(CCO)CC2)n1 [dasatinib] (assay: log2 fold change, soluble protein after heating vs DMSO (PISA); higher = thermal stabilisation; K562 cells, 10 uM, 30 min; active = over 0.2 and 3.5 SD of the protein, either way, in both replicates (recomputed)).
Summary of the method: (§1)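 Soluble protein was quantified by TMTpro 16plex LC-MS/MS after channel sums were equalised. It was obtained as the supernatant after 21,000xg for 90 min from pooled aliquots of K562 cells (2×10^6 cells/mL, 10 μM compound, 30 min) heated for 3 min across 48°C-58°C and extracted in PBS with 0.5% NP-40 at 4°C. Thermal stability values are relative to control samples and come from duplicates. They are given as log2 fold changes.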

UniProt Q96JM3, sequence (Q96JM3 whole entry, looked up): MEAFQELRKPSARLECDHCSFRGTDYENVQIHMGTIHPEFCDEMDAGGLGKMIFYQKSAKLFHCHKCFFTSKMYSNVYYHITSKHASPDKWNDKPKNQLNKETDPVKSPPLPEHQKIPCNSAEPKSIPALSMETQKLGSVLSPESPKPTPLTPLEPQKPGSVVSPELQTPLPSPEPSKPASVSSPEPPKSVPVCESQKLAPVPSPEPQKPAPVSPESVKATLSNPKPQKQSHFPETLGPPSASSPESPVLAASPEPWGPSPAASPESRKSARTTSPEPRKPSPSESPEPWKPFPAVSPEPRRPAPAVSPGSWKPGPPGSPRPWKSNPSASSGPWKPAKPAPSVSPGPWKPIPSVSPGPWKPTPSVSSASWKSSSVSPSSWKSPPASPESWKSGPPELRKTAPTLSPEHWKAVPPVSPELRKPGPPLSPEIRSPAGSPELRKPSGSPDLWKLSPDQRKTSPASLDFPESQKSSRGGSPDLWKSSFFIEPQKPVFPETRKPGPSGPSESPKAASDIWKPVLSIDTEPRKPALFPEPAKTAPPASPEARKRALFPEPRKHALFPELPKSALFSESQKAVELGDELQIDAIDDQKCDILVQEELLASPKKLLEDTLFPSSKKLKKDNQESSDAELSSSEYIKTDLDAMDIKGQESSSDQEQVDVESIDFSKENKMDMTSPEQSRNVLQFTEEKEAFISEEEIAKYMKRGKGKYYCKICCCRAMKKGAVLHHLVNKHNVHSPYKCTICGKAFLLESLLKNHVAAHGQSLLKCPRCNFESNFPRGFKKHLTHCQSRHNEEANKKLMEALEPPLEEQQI
UniProt Q9P0B6, sequence (Q9P0B6 whole entry, looked up): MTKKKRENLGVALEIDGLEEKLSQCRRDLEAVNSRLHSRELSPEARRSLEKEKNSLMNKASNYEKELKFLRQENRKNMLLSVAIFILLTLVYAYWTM
UniProt Q86X83, sequence (Q86X83 whole entry, looked up): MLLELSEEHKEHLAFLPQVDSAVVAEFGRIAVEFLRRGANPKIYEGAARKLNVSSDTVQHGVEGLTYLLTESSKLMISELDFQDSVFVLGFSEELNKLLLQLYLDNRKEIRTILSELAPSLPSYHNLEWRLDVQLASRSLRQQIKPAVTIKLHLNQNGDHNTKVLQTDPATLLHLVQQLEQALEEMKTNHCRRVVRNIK
UniProt Q96RR4, sequence (Q96RR4 whole entry, looked up): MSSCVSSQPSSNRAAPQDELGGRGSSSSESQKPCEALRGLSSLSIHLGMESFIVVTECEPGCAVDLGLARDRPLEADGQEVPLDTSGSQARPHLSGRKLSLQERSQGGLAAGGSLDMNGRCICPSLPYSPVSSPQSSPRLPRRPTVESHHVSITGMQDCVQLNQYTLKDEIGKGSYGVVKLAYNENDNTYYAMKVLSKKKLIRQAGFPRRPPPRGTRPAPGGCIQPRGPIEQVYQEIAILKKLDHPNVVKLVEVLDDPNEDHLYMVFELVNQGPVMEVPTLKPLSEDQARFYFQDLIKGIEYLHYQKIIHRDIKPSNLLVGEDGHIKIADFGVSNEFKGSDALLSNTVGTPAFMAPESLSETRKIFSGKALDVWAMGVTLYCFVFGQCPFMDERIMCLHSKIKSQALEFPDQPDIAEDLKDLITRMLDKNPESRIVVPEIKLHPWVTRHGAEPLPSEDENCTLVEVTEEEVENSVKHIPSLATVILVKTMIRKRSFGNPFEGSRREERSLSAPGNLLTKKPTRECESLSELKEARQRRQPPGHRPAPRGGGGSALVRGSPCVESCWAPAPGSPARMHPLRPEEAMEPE
UniProt Q13137, sequence (Q13137 whole entry, looked up): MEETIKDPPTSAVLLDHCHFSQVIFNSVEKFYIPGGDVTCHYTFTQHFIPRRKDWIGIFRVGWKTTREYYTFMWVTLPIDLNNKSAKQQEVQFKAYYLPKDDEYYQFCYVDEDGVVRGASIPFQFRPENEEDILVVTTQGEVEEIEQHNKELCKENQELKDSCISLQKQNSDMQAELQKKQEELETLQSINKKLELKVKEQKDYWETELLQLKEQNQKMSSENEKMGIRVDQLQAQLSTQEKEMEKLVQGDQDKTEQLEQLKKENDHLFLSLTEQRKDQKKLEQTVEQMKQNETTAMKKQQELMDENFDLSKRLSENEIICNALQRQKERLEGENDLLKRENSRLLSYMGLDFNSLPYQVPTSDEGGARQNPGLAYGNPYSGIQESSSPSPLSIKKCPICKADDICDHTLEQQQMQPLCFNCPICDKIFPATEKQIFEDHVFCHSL
UniProt P51790, sequence (P51790 whole entry, looked up): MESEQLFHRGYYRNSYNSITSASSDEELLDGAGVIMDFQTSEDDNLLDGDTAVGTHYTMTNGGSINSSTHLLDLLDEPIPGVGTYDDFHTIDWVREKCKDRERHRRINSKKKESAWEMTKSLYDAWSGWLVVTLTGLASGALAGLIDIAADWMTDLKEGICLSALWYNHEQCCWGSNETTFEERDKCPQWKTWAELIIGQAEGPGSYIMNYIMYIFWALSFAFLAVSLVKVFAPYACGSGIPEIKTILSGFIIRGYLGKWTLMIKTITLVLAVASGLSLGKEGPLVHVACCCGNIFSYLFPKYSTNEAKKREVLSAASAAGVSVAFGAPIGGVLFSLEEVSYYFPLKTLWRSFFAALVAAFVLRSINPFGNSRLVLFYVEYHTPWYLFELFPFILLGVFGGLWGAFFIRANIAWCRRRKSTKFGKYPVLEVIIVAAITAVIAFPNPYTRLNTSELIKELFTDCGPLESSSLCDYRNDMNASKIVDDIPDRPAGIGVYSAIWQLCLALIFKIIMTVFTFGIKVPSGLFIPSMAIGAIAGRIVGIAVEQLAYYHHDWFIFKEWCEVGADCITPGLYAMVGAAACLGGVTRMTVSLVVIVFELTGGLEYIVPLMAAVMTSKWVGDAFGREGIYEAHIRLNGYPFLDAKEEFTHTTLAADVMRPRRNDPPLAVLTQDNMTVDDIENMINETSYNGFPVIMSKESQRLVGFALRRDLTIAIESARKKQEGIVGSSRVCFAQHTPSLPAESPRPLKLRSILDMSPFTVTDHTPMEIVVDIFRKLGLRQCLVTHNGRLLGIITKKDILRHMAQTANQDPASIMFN
UniProt Q16740, sequence (Q16740 whole entry, looked up): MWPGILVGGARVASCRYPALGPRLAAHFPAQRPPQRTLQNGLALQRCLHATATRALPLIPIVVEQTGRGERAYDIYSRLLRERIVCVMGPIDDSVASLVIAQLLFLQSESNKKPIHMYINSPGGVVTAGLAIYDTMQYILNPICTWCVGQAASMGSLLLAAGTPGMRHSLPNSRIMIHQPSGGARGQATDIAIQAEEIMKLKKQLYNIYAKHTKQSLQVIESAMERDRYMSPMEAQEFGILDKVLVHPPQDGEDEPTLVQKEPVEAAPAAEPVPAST
UniProt O75122, sequence (O75122 whole entry, looked up): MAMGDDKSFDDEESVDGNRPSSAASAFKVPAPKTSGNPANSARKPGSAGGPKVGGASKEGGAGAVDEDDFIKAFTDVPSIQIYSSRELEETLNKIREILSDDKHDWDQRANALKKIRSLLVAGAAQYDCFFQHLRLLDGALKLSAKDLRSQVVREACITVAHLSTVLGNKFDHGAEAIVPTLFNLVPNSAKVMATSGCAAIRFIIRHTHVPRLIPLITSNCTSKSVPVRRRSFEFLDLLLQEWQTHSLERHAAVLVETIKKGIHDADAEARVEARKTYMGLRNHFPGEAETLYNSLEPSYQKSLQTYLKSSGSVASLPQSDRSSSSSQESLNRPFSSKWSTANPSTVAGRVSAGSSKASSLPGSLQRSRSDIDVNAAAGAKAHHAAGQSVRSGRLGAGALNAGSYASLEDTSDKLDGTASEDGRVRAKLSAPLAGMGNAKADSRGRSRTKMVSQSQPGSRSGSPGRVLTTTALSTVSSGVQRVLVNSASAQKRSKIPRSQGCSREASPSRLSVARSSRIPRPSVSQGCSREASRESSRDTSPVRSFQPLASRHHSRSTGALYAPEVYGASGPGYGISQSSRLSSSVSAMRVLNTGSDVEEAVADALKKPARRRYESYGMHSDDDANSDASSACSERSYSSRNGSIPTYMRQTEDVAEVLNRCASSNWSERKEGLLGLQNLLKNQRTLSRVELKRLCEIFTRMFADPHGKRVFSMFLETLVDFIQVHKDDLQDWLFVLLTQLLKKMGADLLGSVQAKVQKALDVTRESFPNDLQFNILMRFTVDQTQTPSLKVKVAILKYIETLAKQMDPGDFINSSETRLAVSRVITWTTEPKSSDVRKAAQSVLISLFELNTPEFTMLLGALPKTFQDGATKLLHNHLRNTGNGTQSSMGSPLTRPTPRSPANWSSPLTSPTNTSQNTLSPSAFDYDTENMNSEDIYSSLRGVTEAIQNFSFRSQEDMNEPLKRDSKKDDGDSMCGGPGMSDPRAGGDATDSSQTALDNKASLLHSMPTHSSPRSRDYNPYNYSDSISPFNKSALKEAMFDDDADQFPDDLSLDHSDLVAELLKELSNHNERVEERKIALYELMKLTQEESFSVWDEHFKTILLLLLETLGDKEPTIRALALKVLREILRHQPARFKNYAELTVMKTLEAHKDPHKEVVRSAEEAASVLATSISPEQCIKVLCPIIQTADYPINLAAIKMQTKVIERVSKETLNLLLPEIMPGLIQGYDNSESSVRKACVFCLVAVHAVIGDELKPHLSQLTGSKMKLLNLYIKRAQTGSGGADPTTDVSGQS
UniProt P50750, sequence (P50750 whole entry, looked up): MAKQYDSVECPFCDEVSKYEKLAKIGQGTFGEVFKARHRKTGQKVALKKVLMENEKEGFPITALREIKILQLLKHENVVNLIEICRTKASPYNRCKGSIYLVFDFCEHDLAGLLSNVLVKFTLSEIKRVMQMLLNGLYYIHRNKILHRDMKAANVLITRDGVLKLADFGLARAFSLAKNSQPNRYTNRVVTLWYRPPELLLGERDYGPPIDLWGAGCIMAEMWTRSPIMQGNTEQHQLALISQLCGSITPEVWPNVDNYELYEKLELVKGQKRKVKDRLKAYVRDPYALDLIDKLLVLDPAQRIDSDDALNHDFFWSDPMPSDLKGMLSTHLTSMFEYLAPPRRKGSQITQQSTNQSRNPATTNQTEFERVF
UniProt P61024, sequence (P61024 whole entry, looked up): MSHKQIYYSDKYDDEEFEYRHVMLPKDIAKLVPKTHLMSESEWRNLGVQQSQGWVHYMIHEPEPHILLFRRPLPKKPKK

log2 fold change, inactive:
CAMKK2 (UniProt Q96RR4) 0
CKS1B (UniProt P61024) 0
CHEK1 (UniProt O14757) -0.064
CLPP (UniProt Q16740) 0.063
CDK9 isoform 2 (UniProt P50750) -0.011
CHAMP1 (UniProt Q96JM3) -0.092
CCDC167 (UniProt Q9P0B6) 0.193
CALCOCO2 isoform 4 (UniProt Q13137) 0.01
CPSF3 (UniProt Q9UKF6) -0.082
CLASP2 isoform 3 (UniProt O75122) -0.175
CLSPN (UniProt Q9HAW4) 0.094
COMMD2 (UniProt Q86X83) -0.177
CLCN3 (UniProt P51790) 0.019
CCNK isoform 4 (UniProt O75909) -0.013

These targets were tested with Cc1ncc(-c2ccnc(Nc3ccc(S(C)(=O)=O)cc3)n2)n1C(C)C in the same assay as above.
Summary of the method: as §1

log2 fold change, inactive:
C9orf64 (UniProt Q5T6V5) -0.04
CELF2 isoform 3 (UniProt O95319) 0.079
CAMSAP1 isoform 3 (UniProt Q5T5Y3) -0.055
CNOT4 isoform 6 (UniProt O95628) -0.003
CSTF2 (UniProt P33240) 0.047
CBX5 (UniProt P45973) -0.064
CHD3 isoform 3 (UniProt Q12873) -0.172
CCDC9 (UniProt Q9Y3X0) 0.028
CHERP (UniProt Q8IWX8) 0.011
COQ9 (UniProt O75208) 0.001
CPQ (UniProt Q9Y646) -0.046
CD81 (UniProt P60033) -0.015
CDK6 (UniProt Q00534) 0.081
CHMP4C (UniProt Q96CF2) 0
CHAC2 (UniProt Q8WUX2) 0.012
CSNK2B (UniProt P67870) -0.05
CBR1 (UniProt P16152) 0.022
CRKL (UniProt P46109) 0.023
CHD4 isoform 2 (UniProt Q14839) -0.137
COA6 isoform 2 (UniProt Q5JTJ3) 0.012
CNDP2 (UniProt Q96KP4) -0.041
CETN2 (UniProt P41208) -0.001
CAMKK2 (UniProt Q96RR4) -0.14
CKS1B (UniProt P61024) 0.026
CHEK1 (UniProt O14757) 0.002
CLPP (UniProt Q16740) -0.016
CDK9 isoform 2 (UniProt P50750) 0.22
CHAMP1 (UniProt Q96JM3) -0.123
CCDC167 (UniProt Q9P0B6) 0.026
CALCOCO2 isoform 4 (UniProt Q13137) 0.1
CPSF3 (UniProt Q9UKF6) -0.023
CLASP2 isoform 3 (UniProt O75122) -0.188
CLSPN (UniProt Q9HAW4) -0.123
COMMD2 (UniProt Q86X83) 0.097
CLCN3 (UniProt P51790) -0.027
CCNK isoform 4 (UniProt O75909) -0.025
